Assay results published in PubChem BioAssay AID1745850 (National Center for Advancing Translational Sciences (NCATS), 2022).
Among all 2,100 compounds or so, about 260 (12%) were called active. Not shown: some 58% with an inconclusive outcome. The call rests on the fitted dose curve; in most records, active means well fitted cell-killing curve with a large enough effect; inconclusive means small, poorly fitted or top-dose-only effect, or effect the other way; inactive means flat fitted curve, though single readings scatter. This is one part of the list.

Assay: Viability Counterscreen for Confirmatory qHTS for Inhibitors of ATXN expression; further: nearly all actives have a fitted effect of over 50% in size
Details: HEK-293 ATXN2-luc cells viability, CellTiter-Fluor, 24 h; activity change, negative = cytotoxicity: at the top concentration
Summary of the method: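 Cells with an ATXN2-luciferase reporter were dosed in a dilution series for 24 h at 37 degrees C. Viability was read first with Gly-Phe-AFC at 25 uM final (fluorescence, ex 405/em 540), then SteadyGlo luminescence. Medium-only wells defined 100% inhibition.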
Potency means the concentration at half of the fitted maximal effect.

SMILES | activity change, negative = cytotoxicity | Potency
O=c1c2c(nc3c(-c4cccc(Br)c4)c[nH]n13)CCCC2 | – | 12.6 µM (active)
Cn1c(-[n+]2c(-c3ccccc3)cc(-c3ccccc3)cc2-c2ccccc2)nc2c([N+](=O)[O-])cccc21 | -27.1% (inactive) | –
CNc1ccccc1C(=O)OC(C)C(=O)Nc1ccc(Cl)cn1 (configuration not stated) | 5.42% (inactive) | –
COc1cccc(/C=N/Nc2ncnc3c2ncn3Cc2ccccc2)c1O | -7.4% (inactive) | –
CC(C)Nc1nc(NC(C)C)nc(N(C#N)CCOc2ccc(Cl)cc2Cl)n1 | -19.4% (inactive) | –
CCCCn1c(SCC(=O)Nc2cc(C(F)(F)F)cc(C(F)(F)F)c2)nnc1C(CC)N(C)C (configuration not stated) | -21.7% (inactive) | –
COc1ccc(Cn2c(O)c(/C=N/NC(=O)c3cccnc3)c3ccccc3c2=O)cc1 | 15.3% [at 57.5 µM] (inactive) | –
C/[N+]([O-])=C\c1cccc(OCCN2CCN(c3ncc(C(F)(F)F)cc3Cl)CC2)c1 | -8.08% (inactive) | –
C/C(=N\NC(=O)c1ccc(CN2CCc3ccccc3C2)cc1)c1ccccc1O | -15.3% (inactive) | –
CCc1c(C)nc2ncnn2c1N1CCC(C(=O)Nc2ccc(C)cc2)CC1 | -16.8% [at 57.5 µM] (inactive) | –
Cc1ccc(-c2nc3cc(Br)cnc3nc2-c2ccc(C)cc2)cc1 | -4.19% (inactive) | –
Cc1ccc(N=Nc2ccc(O)c3ncccc23)cc1 | – | 10 µM (active)
O=C(Nc1cccc(S(=O)(=O)N2CCOCC2)c1)c1ccc2c(=O)n3c(nc2c1)CCCCC3 | -27.9% (inactive) | –
O=C(NC(c1ccc(Cl)cc1)c1cc(Cl)c2cccnc2c1O)c1cccnc1 (configuration not stated) | – | 12.6 µM (active)
Cc1ccc(C(=O)N(C)CC(=O)Nc2ccc(Cl)c(C(F)(F)F)c2)cc1S(=O)(=O)N1CCCCC1 | – | 25.1 µM (active)
Cc1cccc(OCCSc2nc3ncnc(N)c3[nH]2)c1 | -9.99% [at 57.5 µM] (inactive) | –
Cc1ccc2nc(NC(=O)CSCC(=O)OCC(=O)c3ccc(Br)cc3)sc2c1 | -7.59% [at 57.5 µM] (inactive) | –
COc1cc(-c2ccc3sc(-c4ccsc4)c(C#CCO)c3c2)cc(OC)c1OC | – | 22.4 µM (active)
O=C1C=C(Nc2ccccc2O)c2ccccc2C1=O | – | 20 µM (active)
CCCCCn1c(=O)c2ccccc2n2c(CCl)nnc12 | – | 25.1 µM (active)
NC(N)=N/N=C/c1ccc2cccc(OCc3ccccc3)c2n1 | – | 15.8 µM (active)
Nc1ccn([C@@H]2O[C@H](CO)[C@@H](O)[C@@H]2O)c(=O)n1 | -10.9% (inactive) | –
NC(N)=N/N=C/c1ccc(Cl)c(Cl)c1 | – | 28.2 µM (active)
O=C(NNCc1ccccc1)c1ccccc1 | -14.6% [at 57.5 µM] (inactive) | –
Cc1cccc(N2CCN(S(=O)(=O)c3ccc4c(c3)C(C)(C)C(=O)N4C)CC2)c1C | -12% [at 57.5 µM] (inactive) | –
COc1ccc(/C=C2\CN(Cc3ccccc3)C/C(=C\c3ccc(OC)c(O)c3)C2=O)cc1O | – | 12.6 µM (active)
COc1ccc(/C=C/C(=O)Nc2cccc(S(=O)(=O)N3CCCC3)c2)cc1OC | -3.83% (inactive) | –
